From PubChem BioAssay AID1347088 (National Center for Advancing Translational Sciences (NCATS), 2019)
Inconclusive results are not listed. Calls of active or inactive are those of the source. The call rests on the fitted dose curve.

Test: qHTS for Inhibitors of the Functional Ribonucleoprotein Complex (vRNP) of Lymphocytic Choriomeningitis Arenaviruses (LCMV): Viability assay - Alamar blue signal for LCMV Confirmatory Screen
Conditions: LCMV vRNP confirmatory screen cells; series mostly up to 53.9 µM; viability change, negative = toxic: at the top concentration

SMILES | viability change, negative = toxic | Potency
COc1ccc2c(c1OC)CN1CCc3cc4c(cc3C1C2)OCO4 (centres undefined) | -16.3% (inactive) | –
Cc1ncc([N+](=O)[O-])n1CC(C)O (centres undefined) | -3.13% (inactive) | –
NC(=O)N/N=C/c1ccc([N+](=O)[O-])o1 | 28.6% (inactive) | –
O=C(Nc1ccccc1)Nc1ccc(-c2ccc(C(=O)[C@H]3CCC[C@H]3C(=O)O)cc2)cc1 | -10.2% (inactive) | –
CCCCCC[C@H]1C(=O)O[C@H](C)[C@H](NC(=O)c2cccc(NC=O)c2O)C(=O)O[C@@H](C)[C@@H]1OC(=O)CC(C)C | -22.3% (inactive) | –
CCCCCN=C(N)N/N=C/c1c[nH]c2ccc(OC)cc12 | – | 9.68 µM (active)
CCOC(=O)OCC/C(SC(=O)OCC)=C(\C)N(C=O)Cc1cnc(C)nc1N | 0.284% (inactive) | –
O=C(Nc1ccc([N+](=O)[O-])cc1Cl)c1cc(Cl)ccc1O | – | 3.43 µM (active)
CC(=O)[C@H]1CC[C@H]2[C@@H]3CCC4=CC(=O)CC[C@]4(C)[C@H]3CC[C@]12C | -24.7% (inactive) | –
